# Test results from PubChem BioAssay.
# Calls of active or inactive are those of the source.
# Key:
# [1] = binders of probe aFSTL3 on microarray, primary screen, stem cell growth factor project, biochemical, small-molecule microarray, fluorescence 635/667 (AID 1064); conditions: higher = more signal;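 further: measures binding of the biotinylated anti-FSTL3 antibody to printed compounds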
# [2] = binders from COS7 lysate, DM2A8 probe, primary screen, torsin A project, cell lysate, small-molecule microarray, fluorescence 635/667 (AID 1065); conditions: higher = more signal, COS7 lysate expressing mutant human TOR1A
# [3] = binders of probe aFGF2 on microarray, primary screen, stem cell growth factor project, biochemical, small-molecule microarray, fluorescence 635/667 (AID 1067); conditions: higher = more signal;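 further: measures binding of biotinylated aFGF2 protein to printed compounds on slides; z-score merges feature fluorescence and signal-to-noise across triplicate slides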
# [4] = binders of probe aFGF10 on microarray, primary screen, stem cell growth factor project, biochemical, small-molecule microarray, fluorescence 635/667 (AID 1071); conditions: higher = more signal;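 further: score merges 667 nm spot intensity and signal to noise from triplicate slides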
# [5] = target: Neurogenic locus notch homolog protein 2 (Homo sapiens) (UniProt Q04721); assay: Notch2 binders on small-molecule microarrays, primary screen, biochemical, small-molecule microarray, 635 nm fluorescence, stem cell growth factors (AID 1073); conditions: Notch2 binding, higher = more signal
# [6] = target: Pro-neuregulin-1, membrane-bound isoform (Homo sapiens) (UniProt Q02297); assay: NRG1 binders on small-molecule microarrays, primary screen, psychiatric disease protein project, biochemical, small-molecule microarray, fluorescence 635/667 (AID 1075); conditions: NRG1 binding, 635 nm fluorescence, higher = more signal;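 further: score combines 667 nm spot fluorescence with signal to noise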
# [7] = tested on: Neuregulin-1 EGF-like domain; assay: binders of neuregulin-1 EGF-like domain, primary screen, biochemical, small-molecule microarray, 635 nm fluorescence (AID 1081); conditions: small-molecule microarray binding, higher = more signal;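 further: binding of the protein to compounds printed on small-molecule microarray slides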
# [8] = FRG1 promoter luciferase signal modulators, primary screen, FRG1 inhibition for FSHD, cell-based, C2C12 myotubes, firefly/Renilla luciferase, luminescence (AID 1084); conditions: higher = more signal, called active from +8 up or from −8 down
# [9] = binders of probe aFST on microarray, primary screen, stem cell growth factor project, biochemical, small-molecule microarray, fluorescence 635/667 (AID 1086); conditions: higher = more signal;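 further: score merges 667 nm fluorescence with signal-to-noise of each printed compound spot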
# [10] = binders of probe aHhip on microarray, primary screen, stem cell growth factor project, biochemical, small-molecule microarray, fluorescence 635/667 (AID 1087); conditions: higher = more signal;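 further: score merges spot fluorescence at 667nm with spot signal to noise ratio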
# Sequence of Pro-neuregulin-1, membrane-bound isoform (Homo sapiens) (Q02297 whole entry, looked up, the tested form may be a part, canonical isoform): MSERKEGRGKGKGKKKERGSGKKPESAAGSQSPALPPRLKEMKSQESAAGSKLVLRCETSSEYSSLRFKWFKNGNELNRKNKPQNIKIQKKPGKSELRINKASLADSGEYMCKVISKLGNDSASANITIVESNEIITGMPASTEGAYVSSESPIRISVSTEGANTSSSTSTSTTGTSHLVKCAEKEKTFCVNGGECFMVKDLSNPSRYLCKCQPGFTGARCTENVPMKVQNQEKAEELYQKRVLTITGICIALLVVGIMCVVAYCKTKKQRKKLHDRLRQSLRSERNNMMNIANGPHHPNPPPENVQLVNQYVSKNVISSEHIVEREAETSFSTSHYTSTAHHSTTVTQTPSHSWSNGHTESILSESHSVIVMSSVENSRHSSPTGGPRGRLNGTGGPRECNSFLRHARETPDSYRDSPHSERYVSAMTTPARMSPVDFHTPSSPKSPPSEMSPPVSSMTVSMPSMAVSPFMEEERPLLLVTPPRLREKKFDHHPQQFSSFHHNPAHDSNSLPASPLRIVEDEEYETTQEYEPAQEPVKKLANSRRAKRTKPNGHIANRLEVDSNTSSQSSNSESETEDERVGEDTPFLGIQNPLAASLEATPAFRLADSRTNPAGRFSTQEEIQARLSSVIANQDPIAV
# Sequence of Neurogenic locus notch homolog protein 2 (Homo sapiens) (Q04721 whole entry, looked up, canonical isoform): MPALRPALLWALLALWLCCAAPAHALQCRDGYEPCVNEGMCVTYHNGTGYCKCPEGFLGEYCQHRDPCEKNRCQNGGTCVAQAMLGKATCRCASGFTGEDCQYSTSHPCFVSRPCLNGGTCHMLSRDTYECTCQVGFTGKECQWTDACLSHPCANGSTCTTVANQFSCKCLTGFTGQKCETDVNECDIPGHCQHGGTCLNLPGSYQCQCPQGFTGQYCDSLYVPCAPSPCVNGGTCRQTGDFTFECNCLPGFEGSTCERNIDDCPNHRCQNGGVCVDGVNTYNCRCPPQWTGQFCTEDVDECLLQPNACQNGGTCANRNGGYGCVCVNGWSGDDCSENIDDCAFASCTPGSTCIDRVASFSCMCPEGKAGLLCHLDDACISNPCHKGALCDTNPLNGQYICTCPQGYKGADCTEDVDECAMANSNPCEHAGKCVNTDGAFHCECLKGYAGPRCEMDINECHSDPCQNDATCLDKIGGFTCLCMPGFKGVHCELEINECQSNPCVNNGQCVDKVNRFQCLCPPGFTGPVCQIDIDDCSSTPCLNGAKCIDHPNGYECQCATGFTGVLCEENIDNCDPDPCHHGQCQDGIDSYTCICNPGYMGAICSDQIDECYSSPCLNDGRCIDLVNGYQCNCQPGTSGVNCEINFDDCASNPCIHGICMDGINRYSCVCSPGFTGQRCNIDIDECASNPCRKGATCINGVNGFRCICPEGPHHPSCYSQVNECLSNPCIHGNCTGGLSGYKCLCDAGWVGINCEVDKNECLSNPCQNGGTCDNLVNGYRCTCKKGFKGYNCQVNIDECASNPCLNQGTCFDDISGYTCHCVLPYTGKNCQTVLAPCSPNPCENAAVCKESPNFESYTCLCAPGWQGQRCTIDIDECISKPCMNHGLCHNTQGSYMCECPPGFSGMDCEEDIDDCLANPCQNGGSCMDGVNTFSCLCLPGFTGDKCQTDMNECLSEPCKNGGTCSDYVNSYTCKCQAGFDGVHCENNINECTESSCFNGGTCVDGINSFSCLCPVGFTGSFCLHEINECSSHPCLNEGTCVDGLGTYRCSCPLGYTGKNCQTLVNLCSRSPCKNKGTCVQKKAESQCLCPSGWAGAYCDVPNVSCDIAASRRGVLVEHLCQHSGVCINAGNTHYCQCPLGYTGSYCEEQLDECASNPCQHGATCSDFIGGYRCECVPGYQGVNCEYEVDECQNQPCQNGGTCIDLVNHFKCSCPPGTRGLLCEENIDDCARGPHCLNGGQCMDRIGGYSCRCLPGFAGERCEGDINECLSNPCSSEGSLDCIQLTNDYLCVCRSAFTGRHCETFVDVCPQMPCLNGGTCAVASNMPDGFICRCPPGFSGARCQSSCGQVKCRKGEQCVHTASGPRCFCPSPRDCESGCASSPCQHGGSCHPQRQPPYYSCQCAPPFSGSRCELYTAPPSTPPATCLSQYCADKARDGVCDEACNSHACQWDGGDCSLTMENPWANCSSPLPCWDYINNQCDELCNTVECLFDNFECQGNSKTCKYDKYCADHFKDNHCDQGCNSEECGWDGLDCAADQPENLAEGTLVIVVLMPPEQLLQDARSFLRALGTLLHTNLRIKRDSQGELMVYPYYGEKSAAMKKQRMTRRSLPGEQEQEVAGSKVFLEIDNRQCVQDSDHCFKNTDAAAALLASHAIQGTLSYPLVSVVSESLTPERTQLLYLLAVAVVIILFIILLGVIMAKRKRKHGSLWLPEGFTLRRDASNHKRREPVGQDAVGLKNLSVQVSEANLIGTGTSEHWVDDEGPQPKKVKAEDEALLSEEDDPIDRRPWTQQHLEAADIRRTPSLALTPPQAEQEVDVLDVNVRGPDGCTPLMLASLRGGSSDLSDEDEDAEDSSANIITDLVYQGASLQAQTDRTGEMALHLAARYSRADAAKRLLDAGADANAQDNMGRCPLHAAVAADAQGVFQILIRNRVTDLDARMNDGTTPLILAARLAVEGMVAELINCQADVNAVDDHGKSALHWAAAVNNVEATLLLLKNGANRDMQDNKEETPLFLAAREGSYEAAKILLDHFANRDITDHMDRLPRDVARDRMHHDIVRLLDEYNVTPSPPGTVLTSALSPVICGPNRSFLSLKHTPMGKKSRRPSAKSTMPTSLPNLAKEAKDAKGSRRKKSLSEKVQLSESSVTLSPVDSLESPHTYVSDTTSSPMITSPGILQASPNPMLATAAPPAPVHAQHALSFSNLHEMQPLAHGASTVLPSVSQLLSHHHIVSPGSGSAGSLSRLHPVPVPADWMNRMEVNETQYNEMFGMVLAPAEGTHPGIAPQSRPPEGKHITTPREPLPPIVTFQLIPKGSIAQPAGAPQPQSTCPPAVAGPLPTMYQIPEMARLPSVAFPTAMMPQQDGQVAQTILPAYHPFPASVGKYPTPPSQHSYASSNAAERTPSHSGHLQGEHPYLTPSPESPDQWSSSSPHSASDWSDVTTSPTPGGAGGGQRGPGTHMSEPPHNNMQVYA
Structure (SMILES),composite z-score [1],composite z-score [2],composite z-score [3],composite z-score [4],composite z-score [5],composite z-score [6],composite z-score [7],z-score [8],composite z-score [9],composite z-score [10]
CC(C)[C@H]1COC(=O)N1C(=O)[C@H]1[C@@H](c2ccccc2)N(c2ccccc2)O[C@@H]1C,-0.385,0.182,-0.204,0.488,1.14,0.182,0.974,-0.803 (inactive),0.301,-0.367
C=CC[C@@]1(C(=O)NCc2ccccc2)N=C(c2ccc(OCCCO)cc2)O[C@@H]1c1ccccc1CN=[N+]=[N-],0.351,-0.651,0.153,0.799,1.54,1.57,1.2,-2.56 (inactive),1.44,-0.0237
CCCCN1CC=CC23O[C@@H]4/C=C\CCCOC(=O)C4[C@H]2C(=O)N(C(C)CO)[C@@H]3C1=O (stereo not given in full),-0.0235,-0.809,-0.0963,-0.272,-0.327,0.223,1.19,-1.01 (inactive),-0.375,-0.261
C#C[C@H](O[Si](C#CCCCCCC)(C(C)C)C(C)C)c1ccccc1,-0.441,-0.0593,-0.0994,0.323,-0.55,-0.204,0.0885,0.0077 (inactive),-0.748,-0.217
C=C[C@H](C)[C@H](O)c1ccc(OCCO)cc1,0.254,-0.716,-0.243,-1.14,-2.21,-0.758,-0.694,5.78 (inactive),-0.91,-0.204
CC[C@@H]1C=C(C(=O)O)[C@H](c2ccc(C(C)C)cc2)N1S(=O)(=O)c1ccc(C)cc1,0.341,1.41,0.412,1.12,1.75,1.91,0.908,-2.32 (inactive),1.64,0.0401
O=S(=O)(NCCCO)c1ccc(Br)cc1,-0.109,1.04,-0.112,0.209,0.433,1.07,1.07,-1.91 (inactive),0.14,-0.226
C=C(COC)C(=O)CC[C@@H](OC(=O)c1ccccc1-c1ccccc1C(=O)O)c1ccc(CO)o1,-0.229,1.23,-0.0449,-0.177,0.187,0.982,1.36,-3.75 (inactive),-0.551,-0.0994
COCCOC(=O)N1C(=O)[C@@]2(c3cc(C#CC4=CCCCC4)ccc31)[C@H](c1ccc(OCCO)cc1)N1[C@H](c3ccccc3)[C@H](c3ccccc3)OC(=O)[C@H]1[C@@H]2C(=O)Nc1nc2ccccc2s1,-0.368,0.115,-0.104,0.854,1.4,0.93,1.12,1.89 (inactive),0.241,0.0722
[N-]=[N+]=Nc1ccccc1[C@@H]1OC(c2ccc(OCCCO)cc2)=N[C@]1(CCS(=O)(=O)c1ccccc1)C(=O)N1CCCCC1,1.78,1.25,0.206,0.77,1.6,1.37,1.29,-1.72 (inactive),1.18,-0.249
C=C[C@H](C)[C@H](OC(=O)Nc1ccc(OC)cc1)c1ccc(O)c2ccccc12,0.436,-0.0826,-0.121,-0.148,-0.714,-0.322,0.957,3.63 (inactive),-0.304,-0.124
CCCCC(=C=CC[C@H](O)c1ccccc1OCCO)C[C@H](O)c1cc(Cl)cc(Cl)c1O,-0.114,-0.257,-0.0628,0.583,0.151,0.371,1.1,-2.37 (inactive),0.0025,-0.226
C=CCC(OC(C)=O)[C@@H]1[C@@H](N(Cc2cc3ccccc3o2)C(=O)c2ccc(-c3ccccc3)cc2)c2cc(OCCCO)ccc2N1C(=O)Cc1ccc2ccccc2c1 (stereo not given in full),0.179,-0.499,-0.0428,0.101,-0.14,-0.0892,-0.5,-1.28 (inactive),0.261,0.17
CCCC[C@@H]1C[C@H]1[C@@H](NC(=O)c1ccco1)c1ccccc1,1.29,-0.52,-0.171,-0.511,-2.22,-0.44,-0.454,-0.192 (inactive),-0.945,-0.0275
O=C1C2C=CC(C(O)c3ccc(Br)cc3)N(n3cnnc3)C2C(=O)N1Cc1ccccc1 (stereo not given),-0.0627,0.52,0.0488,0.533,1.3,0.0603,0.722,0.258 (inactive),0.549,0.134
COC(=O)c1c2oc(c1C(=O)OC)C(=O)N[C@H](Cc1ccccc1)Cn1nncc1C1(CCCCC1)NC(=O)N[C@H](CO)CC2,-0.442,0.158,-0.0853,0.108,0.0153,-0.0781,0.646,-1.33 (inactive),0.233,-0.212
COCCOC(=O)N1C(=O)[C@@]2(c3cc(C#Cc4ccc(OC)cc4)ccc31)[C@H](c1ccc(OCCO)cc1)N1[C@H](c3ccccc3)[C@H](c3ccccc3)OC(=O)[C@H]1[C@@H]2C(=O)N1CCc2cc(OC)c(OC)cc2C1,-0.327,0.514,0.0051,0.214,0.871,0.424,0.981,-0.948 (inactive),0.225,0.232

Structure (SMILES),composite z-score [1],composite z-score [2],composite z-score [3],composite z-score [4],composite z-score [5],composite z-score [6],composite z-score [7],z-score [8],composite z-score [9],composite z-score [10]
C/C=C/[C@H](CCn1cc([C@H](O)c2ccccc2)nn1)[Si](C)(C)c1ccc(OC)cc1,1.18,-0.153,-0.234,-0.071,-1.51,0.0287,-0.0288,-0.488 (inactive),-1.04,-0.374
Cc1ccc(S[C@]2(C(=O)NCCCN(C)C)CC(=O)N(C(C)C)[C@@H]2c2ccc(CO)cc2I)cc1,0.052,-0.54,-0.0954,-0.238,-0.373,0.994,0.861,-0.312 (inactive),-0.152,-0.354
CN(C)CCCC[C@@H]1NC(=O)[C@@H]2C[C@H](C(=O)NCCCCCCN)[C@H](c3ccc(O)cc3)N2C1=O,1.95,0.58,0.15,0.727,0.921,1.39,1.44,-0.0024 (inactive),2.16,0.861
O=C1C2C=CC(C(O)C3CC=CCC3)N(n3cnnc3)C2C(=O)N1Cc1ccccc1 (stereo not given),0.61,0.43,-0.158,-1.03,-1.23,0.998,0.518,0.37 (inactive),-0.354,0.12
COCCCNC(=O)[C@@]1(Cc2ccccc2I)c2ccccc2C(=O)N(Cc2ccccc2)[C@H]1c1ccc(CO)cc1,0.094,-0.785,-0.142,-0.487,-1.61,0.542,1.34,-4.46 (inactive),-0.656,0.0695
CN1C(=O)C2C=CC(C(O)c3ccc(Br)cc3)N(Nc3ccccc3)C2C1=O (stereo not given),0.607,1.46,-0.0747,-0.287,-0.468,0.648,0.728,0.665 (inactive),-0.118,-0.0346
CCCNC(=O)[C@@]1(C)c2ccccc2C(=O)N(Cc2cc(C(F)(F)F)cc(C(F)(F)F)c2)[C@H]1c1ccc(CO)cc1,0.177,-0.0656,-0.0653,0.108,-0.626,1.68,1.37,0.0565 (inactive),-0.0368,-0.0645
C=C(CCCC)C(=O)CC[C@H](OC(C)=O)c1ccc(CO)o1,-0.282,0.0494,-0.0985,-0.0414,-0.366,-0.119,0.798,-0.463 (inactive),-0.402,-0.0994
CN(C)CCCC[C@@H]1NC(=O)[C@@H]2C[C@H](C(=O)NCc3ccc(F)cc3)[C@H](c3cccc(OCCO)c3)N2C1=O,-0.173,-0.114,-0.0707,0.738,-0.252,0.617,1.02,1.36 (inactive),0.202,-0.41
CC1CC/C=C\[C@H]2OC34C=CCN(CCN5CCOCC5)C(=O)[C@H]3N(CCCCCO)C(=O)[C@@H]4C2C(=O)O1 (stereo not given in full),-0.0823,-0.368,-0.21,-1.05,-0.777,-0.85,-0.358,0.209 (inactive),-0.633,-0.216
NC(=O)NCC#Cc1ccc2c(c1)[C@]1(C(=O)N2)[C@H](c2ccccc2OCCO)N2[C@H](c3ccccc3)[C@H](c3ccccc3)OC(=O)[C@H]2[C@@H]1C(=O)N1CCCCCCC1,3.75,1.38,0.866,0.803,1.38,1.31,1.08,-1.7 (inactive),3.41,3.04
COC(=O)[C@@]1(Cc2ccc(OC)cc2)[C@H]2c3cc(C(=O)N4CCCC4)n(C[C@H](O)CO)c3C[C@H]2CN1C(=O)c1ccccc1,0.288,-0.0909,0.198,0.673,1.13,1.17,0.531,1.13 (inactive),0.488,0.0749
C=CC[C@@]1(C(=O)OC)N=C(c2ccc(OCCCO)cc2)O[C@@H]1c1ccccc1CN=[N+]=[N-],0.0729,0.0269,-0.116,-0.438,0.406,0.482,1.1,-0.484 (inactive),0.166,-0.199
O=C1O[C@H](c2ccccc2)[C@H](c2ccccc2)N2[C@H]1[C@@H](C(=O)NC[C@H](O)c1ccccc1)[C@]1(C(=O)Nc3ccc(C#CC4(O)CCCCCC4)cc31)[C@H]2c1ccccc1OCCO,-0.267,0.444,-0.136,0.566,0.967,0.911,1.12,-0.369 (inactive),0.0026,-0.0645
COc1ccc([Si](C)(C)[C@@H]2[C@@H](CC(=O)N3Cc4ccccc4C[C@H]3CO)O[C@]3(C(=O)N(Cc4cccc(N5C(=O)COc6ccccc65)c4)c4ccccc43)[C@H]2C)cc1,-0.562,0.608,-0.1,0.41,0.244,1.57,0.725,-2.29 (inactive),0.0559,-0.451
C=CCC(OC(C)=O)[C@@H]1[C@@H](N(Cc2ccc(-c3ccccc3)cc2)C(=O)c2ccc(C)cc2)c2cc(OCCCO)ccc2N1C(=O)Cc1ccc(OC)cc1 (stereo not given in full),-0.0305,0.0667,-0.078,0.27,-0.0045,-0.369,-0.453,-1.32 (inactive),0.255,-0.0994
